# Screens as filed in PubChem.
# Rows were chosen to be rich in hits. Some 1.4% of all compounds tested hit in one or more screens of this group.
# HTT aggregate: mutant huntingtin aggregation inhibition | PC12 HttQ103-GFP aggregates, Acumen cytometry, 40 h | Potency, µM (series often up to 46.1 µM), inactives show at the highest dose activity change, negative = inhibition, actives largely listed as inhibitors | actives 1.1% (n = 220,000) | AID 1688; further: on the % scale 0 is the no-effect control and ±100 the full control effect; nearly all actives have a fitted effect of over 60% in size
#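 Read-out: GFP aggregate count by laser scanning cytometer (488 nm excitation, 500-530 nm emission, 1–25 µm objects >6 SD above background). Cells: PC12, inducible HTTex1-Q103-GFP, 100 nM tebufenozide; compounds titrated.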
# ERK EGF block: blocks ERK signaling stimulated by EGF. HEK293-V1b, EGF-stimulated phospho-ERK AlphaScreen. actives 0.41% (n = 130,000). Potency, µM (doses to about 11.5 µM), inactives show at the highest dose activity change, negative = inhibition, actives largely listed as inhibitors;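 further: plate controls were stimulated vehicle wells for no effect and unstimulated vehicle basal for full effect; nearly all actives have a fitted effect of over 55% in size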
#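 V1b-HEK293, 1% FBS o/n; cpd 30 min 37C; EGF 25 nM final, 5 min; lyse 10 min; AlphaScreen beads 5 h RT. Normalized DMSO basal vs EGF max; Hill AC50.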
# HTT cytoprotect: cytoprotection in Huntington HTT-Q103 PC12 cell model; PC12 HTT-Q103 induced, cytoprotection, ATP luminescence, 40 h; Potency, µM (series often up to 56.4 µM), without a hit: cytoprotection (ATP increase), usual class: activators; actives 0.14% (n = 230,000); further: % of control where 0% means no effect; nearly all actives have a fitted effect of over 45% in size
#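 ATP quantification (ATPlite) reports survival of PC12 cells in which tebufenozide, 100 nM final, switches on Htt exon 1 with 103 glutamines linked to GFP; compounds are titrated.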
# * = called active by the depositor; ? = inconclusive; . = not tested or not shown; [ ] = dose if it differs, or a comment. The call rests on the fitted dose curve; in most records, active means well fitted curve in the direction sought with a large enough effect; inconclusive means small, poorly fitted or top-dose-only effect, or another doubt; inactive means no such curve, though single readings can be large; an effect the other way counts as inactive or inconclusive. Potency means the concentration at half of the fitted maximal effect.
SMILES,HTT aggregate,ERK EGF block,HTT cytoprotect
COc1cc(NC(=O)Nc2ccc3c(c2)OCO3)cc(OC)c1OC,11%,4%,6%
CCOC(=O)N1CCC(Nc2nc3ccccc3nc2NS(=O)(=O)c2ccc(Cl)cc2)CC1,11µM*,.,-8%[0.074 µM]
COc1ccc(CNC(=O)CCS(=O)(=O)c2cccc3nonc23)cc1,6.3µM*,.,3.5µM*
O=C(Cn1cnc([N+](=O)[O-])n1)N/N=C/c1ccccc1O,8.9µM*,.,-55%
O=C(NNC1=C(C(=O)C(F)(F)F)CCC1)c1ccc(Br)cc1,11µM*,.,-58%
Cc1ccc(N=Cc2cc(Cc3ccccc3Cl)cc([N+](=O)[O-])c2O)c(O)c1,?,-1%,?
COc1ccccc1-c1cncnc1NCCNC(C)=O,.,.,-14%
O=C(CCl)Nc1cccc(S(=O)(=O)N2CCCCCC2)c1,10µM*,.,31%[10 µM]
CCCCCCn1c2c(c(=N)c3c1CCC3)CCC2,1.8µM*,.,-17%[0.074 µM]
Cc1csc(NC(=O)C2CC(=O)N(Cc3ccco3)C2)n1 (configuration not stated),0.63µM*,4%,1.1µM*
C/C(=C\CNc1ncnc2c1ncn2[C@@H]1O[C@@H](CO)[C@@H](O)[C@H]1O)CO,.,.,-31%
COc1ccc(-n2nc(C#N)c(Cl)cc2=O)cc1,25µM*,3%,-3%[10 µM]
O=C(O)[C@@H]1CCN(Cc2oc(CO)cc(=O)c2O)C1,.,.,-3%[10 µM]
C[C@H](N)C(=O)O,.,10%,-50%[1.9 µM]
COc1ccc(N2C(=O)CC(Sc3nnnn3-c3ccc(F)cc3)C2=O)cc1 (configuration not stated),-2%[9.22 µM],6%,-212%
COC(=O)NC(C(=O)OC)(C(=O)OC)c1ccccc1,.,-6%,-16%
CCCCC=O,.,.,1%
c1ccc([C@H]2NCCc3c2[nH]c2ccccc32)cc1,.,.,10%[10 µM]
O=C(Nc1ccc(Cl)c([N+](=O)[O-])c1)c1ccc(NCCCN2CCOCC2)c([N+](=O)[O-])c1,1%,.,18%[10 µM]
CC[n+]1ccc(C[n+]2ccccc2)c2ccccc21,-2%,-1%,-10%[10 µM]
O=C1OC(=O)c2c(Cl)c(Cl)c(Cl)c(Cl)c21,.,.,5%
O=C(CCC(=O)Nc1ccc(F)cc1)N/N=C/c1ccccc1O,?,-11%,-41%
CN(C)/C=C1/C(=O)N(c2ccc([N+](=O)[O-])cc2)N=C1c1ccccc1,-13%,-6%,9%[10 µM]
Cc1cccc2cccnc12,.,.,-23%
O=C1c2cccc3c([N+](=O)[O-])ccc(c23)C(=O)N1c1ccccn1,24%,.,10%
SMILES,HTT aggregate,ERK EGF block,HTT cytoprotect
C=CCn1c(-c2ccc(OC)cc2)csc1=Nc1c(C)n(C)n(-c2ccccc2)c1=O,0.79µM*,.,?
Cc1sc2ncnc(Nc3ccc(O)cc3)c2c1C,6%[9.22 µM],28µM*,0%[10 µM]
O=C(O)c1sccc1S(=O)(=O)Nc1ccc(Cl)cc1,.,8%,-2%
COCCn1c(=O)c(CCc2ccccc2)nc2cnc(N3CCN(C)CC3)nc21,.,-13%,-20%
CS(=O)(=O)N1CCC2(CC1)CN(c1ccccc1)C2,.,-10%,-17%
CN(Cc1nc(-c2cccnc2)no1)S(=O)(=O)c1ccc(Br)cc1,22µM*,.,-18%[10 µM]
N#CC1=C(N)Oc2cc(O)ccc2C1c1ccccc1 (configuration not stated),-10%,.,-1%
CCn1c(C)nc2cc(C(=O)N/N=C/c3cccc(OC)c3O)ccc21,2µM*,-2%,-44%[10 µM]
C[C@@H]1CC[C@]2(C(=O)O)CC[C@]3(C)C(=CCC4[C@@]5(C)C[C@@H](O)[C@H](O)[C@@](C)(CO)C5[C@H](O)C[C@]43C)C2[C@H]1C (some centres not stated),.,.,-45%
Cc1cc(C(=O)CSc2nnc(-c3ccco3)o2)c(C)n1Cc1ccco1,2%,.,-13%[10 µM]
O=C(N/N=C/c1ccc([N+](=O)[O-])o1)C(O)c1ccccc1 (configuration not stated),-6%[9.22 µM],1%[57.5 µM],20%[10 µM]
COC(=O)[C@@H]1C[C@@]2(O)[C@H](O)[C@H](O)[C@H](O)C[C@H]2N1Cc1c(F)cccc1Cl,.,0%,-29%
O=C(c1ccc2c(c1)OCO2)N1CCc2ccccc2C1,6%[9.22 µM],.,-117%[0.074 µM]
CC1(C)Cc2c(c(N3CCOCC3)nc3snc(Br)c23)CO1,-16%,.,?
Cc1ccc(NC(=O)/C=C/c2ccc3c(c2)OCO3)cc1S(=O)(=O)N1CCOCC1,?,28µM*,-15%[10 µM]
O=c1c(/C=N/OCc2ccc(Cl)cc2Cl)c[nH]n1-c1cccc(Cl)n1,10µM*,-3%,-101%
O=[N+]([O-])c1ccc(Nc2nc(Cl)nc(NCCO)n2)cc1,9%,5%,-19%
S=C(Nc1ccccc1)Nc1ccccc1C#Cc1ccccc1,.,?,-60%
COC(=O)C1(CC(C)C)C=C2C(=C(C(C)C)C(=O)C2C)CN1 (configuration not stated),.,-2%,-67%
O=c1cc(O)c2ccc(O)cc2o1,5%[9.22 µM],-9%[57.5 µM],4%[10 µM]
O=C(Nc1ccc(Cc2ccncc2)cc1)c1cccc([N+](=O)[O-])c1,12%,4%,10%[10 µM]
O=C(Nc1cccc(-c2nc3cccnc3s2)c1)c1ccco1,16µM*,.,-55%
CN(C)CC[C@@H](C(=O)C(C)(C)C)c1ccccn1,.,.,1%[10 µM]
N#Cc1cccc(NC(=O)N2CCC3(CC2)CCN(C(=O)c2cccc(F)c2)CC3)c1,.,-7%,-32%
Cc1ccc(F)cc1CNC(=O)c1cc(COc2ccc3ncccc3c2)on1,13µM*,?,-2%
SMILES,HTT aggregate,ERK EGF block,HTT cytoprotect
CN(C)c1ccc(-c2nccc(NCc3cccs3)n2)cc1,.,.,-266%
O=c1c(-c2cccs2)nc2cnc(Nc3ccccc3)nc2n1C[C@H]1CCCO1,.,.,0%
CC1=NN(c2ccccc2)C(=O)/C1=C\c1cn(C)c2ccccc12,0%,14µM*,0%[10 µM]
COc1ccc(-n2c(=O)c(C)nc3cnc(Oc4cccc(Cl)c4)nc32)cc1,.,-8%,-1%
NNc1ncnc2c1cnn2-c1ccccc1,22µM*,.,-35%
COCCn1c(=O)c(-c2ccccc2)nc2cnc(N(C)C)nc21,.,.,-59%
CS(=O)(=O)c1ccc([C@H](O)[C@H](CO)NC(=O)C(Cl)Cl)cc1,.,6%[25.7 µM],?
